# D3 ag: qHTS of D3 Dopamine Receptor Agonist: qHTS. D(3) dopamine receptor (Homo sapiens), P35462. D3R DiscoveRx beta-arrestin cells, luminescence, 90 min. max activation, %. hit rate 0.58% among 410,000. AID 652048, 2013; in the data active means max activation above about 30%; further: 0% is about no effect
#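 Agonist-mode cell screen: cells plated at 1500/well and incubated overnight at 37 °C, then exposed to library compounds for 90 min at 37 °C. Detection reagent was added for 30–60 min at room temperature, and luminescence was read.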
# GLP1R ag: qHTS of GLP-1 Receptor Agonists. Glucagon-like peptide 1 receptor (Homo sapiens), P43220. HEK293 GLP-1R CRE-luciferase, luminescence, 4-6 h; cells express a hypersensitive GLP-1R form. Potency, µM (top dose mostly 45.6 µM), for inactives: top-dose activation, hits mostly activators. hit rate 0.007% among 380,000; further: potency means the concentration at half of the fitted maximal effect; % of control where 0% means no effect
# Target sequence (P43220 whole entry, looked up): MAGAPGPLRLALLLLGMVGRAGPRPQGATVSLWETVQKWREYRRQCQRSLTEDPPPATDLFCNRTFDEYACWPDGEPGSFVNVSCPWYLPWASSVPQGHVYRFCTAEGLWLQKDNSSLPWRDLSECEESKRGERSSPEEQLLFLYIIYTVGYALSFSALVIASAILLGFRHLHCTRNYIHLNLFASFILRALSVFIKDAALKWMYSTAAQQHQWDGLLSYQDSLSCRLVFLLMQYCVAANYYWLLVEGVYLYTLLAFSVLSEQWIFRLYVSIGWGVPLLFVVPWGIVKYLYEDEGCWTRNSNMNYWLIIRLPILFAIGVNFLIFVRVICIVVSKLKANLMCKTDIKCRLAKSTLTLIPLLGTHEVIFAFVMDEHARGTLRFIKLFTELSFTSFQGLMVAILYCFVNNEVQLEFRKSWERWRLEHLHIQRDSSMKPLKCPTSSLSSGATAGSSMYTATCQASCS
# GLP-1R inv ag: qHTS of GLP-1 Receptor Inverse Agonists (Inhibition Mode) | Potency, µM (doses to about 38.3 µM), inactives show at the highest dose activity change, negative = inhibition, hits mostly inhibitors | hit rate 1.6% among 410,000 | HEK293 GLP-1R CRE-luciferase, luminescence, 24 h; GLP-1R form is constitutively active; further: potency means the concentration at half of the fitted maximal effect; on the % scale 0 is the no-effect control and ±100 the full control effect; nearly all actives have a fitted effect of over 55% in size
#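 Assay principle: reduced luminescence from a cAMP-responsive reporter in HEK293 cells co-expressing a constitutively active GLP-1R. Conditions: 24 hr compound incubation, 37 deg C, 5% CO2.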
# D3 antag: qHTS of D3 Dopamine Receptor Antagonist: qHTS; D3R cells, DiscoveRx beta-arrestin luminescence, antagonist mode; active compounds read low; hit rate 2.5% among 360,000; max response, negative = inhibition, %; in the data active means max response below about -50%; inconclusive means no clear call, values can overlap the other calls; further: on the % scale 0 is the no-effect control and ±100 the full control effect
#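 Cells expressing the human receptor were seeded at 1500 cells/well, incubated overnight at 37 degrees C in 5% CO2, then exposed to library compounds with dopamine controls for 90 minutes at 37 degrees C before luminescent detection.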
# An asterisk follows results filed as active; ? = inconclusive; / = no result given. Most compounds without a hit are left out; they make up all but 4.3% or so of the library. Unless noted, the call rests on the fitted dose curve; in most records, active means well fitted curve in the direction sought with a large enough effect; inconclusive means small, poorly fitted or top-dose-only effect, or another doubt; inactive means no such curve, though single readings can be large; an effect the other way counts as inactive or inconclusive.
SMILES,D3 ag,GLP1R ag,GLP-1R inv ag,D3 antag
COC1=CC(=O)C=C(OC)C1=O,-93.5,-13.5%,?,-121.3*
Cc1ccc(OCCCCn2cnc3ccccc32)c(C)c1,1.7,27.8%,3.6%,-57.0*
COc1cc(OC)cc(C(=O)Nc2ccc(S(=O)(=O)N3CCCCC3c3cccnc3)cc2)c1 (stereo not given),-34.5,/,7.08µM*,/
Nc1nonc1C(=O)NCCNCc1ccccc1,-13.2,-7.9%,-11.9%,-0.3
O=C(CSc1ccc(Cl)cc1)c1ccco1,-14.5,0.4%,-4.0%,-74.4*
Cc1cc(C)cc(N2CC(c3nc4ccccc4n3C)CC2=O)c1 (stereo not given),-5.8,10.0%,2.6%,-53.7*
COc1cc2c(cc1OC)C(c1cccc([N+](=O)[O-])c1)NC(=O)C2 (stereo not given),0.6,8.3%,14.6%,3.9
O=C1NN=C(c2ccccc2)CC1c1c[nH]c2ccccc12 (stereo not given),0.5,-3.4%,?,13.8
Cc1ccc(-c2n[nH]c3c2C(c2cccs2)N(c2ccc(Cl)cc2)C3=O)cc1 (stereo not given),4.1,-13.0%,7.94µM*,/
CC1C/C(=N\NC(=S)NCc2ccccc2)CC(C)(C)C1 (stereo not given),-21.1,0.1%,?,-56.2*
CCCCC(=O)Nc1cccc(NC(=O)CC)c1,0.7,-7.6%,-4.0%,10.6
COc1ccc(-c2[nH]ncc2CN2CCC(C(=O)c3ccc(F)cc3)CC2)cc1,-16.3,17.3%,?,-90.2*
CCNc1ccc(Br)cc(C(=O)/C=C/c2c(Cl)cccc2Cl)c1=O,-3.6,-13.1%,0.0%,-66.1*
CC(CCc1ccccc1)NC(=O)CN(C)Cc1ccccc1F (stereo not given),41.2*,22.5%,?,-0.9
O=[N+]([O-])c1cccc(/C=N/n2c(-c3cccnc3)n[nH]c2=S)c1,-5.6,10.9%,13.5%,-29.1
OC(CN1CCC(Cc2ccccc2)CC1)c1ccccc1 (stereo not given),-13.0,0.7%,24.4%,-88.2*
CCOc1ccc(NC(=O)NC(C)c2c(-n3cccc3)sc3c2CCN(CC)C3)cc1 (stereo not given),-19.3,/,10.4%,/
c1cnc2c(C3NCCc4c3[nH]c3ccccc43)cccc2c1 (stereo not given),-58.5,-1.7%,?,-87.3*
CCC1CCCCN1S(=O)(=O)c1ccc(NC(=O)c2cccnc2)cc1 (stereo not given),-23.4,-0.9%,?,-2.2
Cc1ccc(NC(=O)c2nc(S(=O)(=O)Cc3ccc(F)cc3)ncc2Cl)cc1C,-22.7,/,?,/
COc1ccc(CCC(=O)Nc2ccc(C)c(S(=O)(=O)N(C)C)c2)cc1OC,5.1,0.3%,4.2%,23.0
CCOCCCn1c(SCC(=O)NCc2ccccc2)nc2c(sc3ccccc32)c1=O,-13.8,-1.7%,4.2%,/
Cc1noc2ncnc(NCc3ccc(Cl)cc3)c12,-9.8,/,?,/
CCCSc1cc(N2CCN(C)CC2)nc(-c2ccc(OC)cc2)n1,-5.1,2.5%,8.91µM*,-27.5
O=C(CCN1CCN(C/C=C/c2ccccc2)CC1)Nc1ccccc1,3.7,-5.7%,?,-57.8*
SMILES,D3 ag,GLP1R ag,GLP-1R inv ag,D3 antag
O=C1/C(=C\c2ccccc2)SC(=S)N1CCC(=O)N1CCCCC1CCO (stereo not given),-0.5,0.5%,?,3.6
N#CC1(Cc2ccccc2)c2ccccc2C=CN1C(=O)c1ccccc1 (stereo not given),4.0,-5.6%,8.91µM*,-14.5
COc1ccc(OC)c(CNS(=O)(=O)c2ccc(-c3cc(C(F)(F)F)on3)s2)c1,13.0,/,?,/
O=C(O)c1cc2cccc(S(=O)(=O)N3CCCCC3)c2cc1O,30.1*,0.7%,3.5%,9.4
O=C(CN1CCc2ccccc2C1)Nc1ccccc1Cl,8.1,14.9%,?,?
Cn1cnnc1SCC(=O)Nc1ccc(Br)cc1F,32.4*,-14.8%,2.1%,6.0
Cc1ccc(OCC(=O)N2CCCC(CCC(=O)N(C)CCc3ccccn3)C2)cc1 (stereo not given),-0.1,10.2%,8.6%,0.0
CCOC(=O)CC1(NC(=O)c2cc(COc3ccc(F)c(F)c3)on2)CCCCC1,-1.4,16.5%,10µM*,3.9
CC(NC(=O)CSCc1ccc(Br)cc1)c1ccccc1 (stereo not given),-2.5,14.4%,7.08µM*,2.6
Cc1c(Cl)ccc2sc(N3CCN(C(=O)c4ccco4)CC3)nc12,21.2,/,2.2%,/
COc1ccc(CNC(=O)C2CCN(C(=O)c3csc(Nc4ccc(C)cc4)n3)CC2)cc1,-8.9,15.4%,7.94µM*,-9.4
CCCCc1nn2c(=O)cc(COC(=O)c3ccc(NC(=O)c4ccccc4Cl)cc3)nc2s1,1.6,/,-20.0%,/
COc1ccccc1C(CNC(=O)CN(C)S(=O)(=O)c1ccc(C)cc1)N1CCCC1 (stereo not given),-5.2,5.2%,-19.6%,2.7
O=C(NCC(c1ccco1)N1CCCC1)c1cc2cc(Cl)ccc2o1 (stereo not given),-22.6,14.2%,10µM*,?
Cc1cc(OCC(=O)N2CCCCCC2)ccc1[N+](=O)[O-],6.9,-4.4%,-0.2%,7.6
COc1cc(/C=C/c2cc(OC(C)=O)c3ccccc3n2)c(OC(C)=O)c([N+](=O)[O-])c1,-13.1,6.5%,15.5%,-82.2*
N#Cc1cccc(NC(=O)c2cc(C3CCCCN3C(=O)c3ccccc3)on2)c1 (stereo not given),-9.0,5.1%,?,0.0
CCc1cccc(C)c1NS(=O)(=O)c1cc2[nH]c(=O)c(=O)[nH]c2cc1C,6.0,/,21.5%,/
CCCn1c(N2CCN(Cc3ccc(Cl)cc3)CC2)nc2ccccc21,-1.7,-6.2%,11.2µM*,-21.7
O=C(CCn1c(=O)c2cccn2c2cccnc21)NCCCN1CCN(c2ccc(F)cc2)CC1,-4.3,-4.8%,-22.7%,-67.4*
Cc1cccc(N(CC(=O)Nc2ccc(CC#N)cc2)S(C)(=O)=O)c1,-3.4,0.5%,-3.2%,4.7
COc1ccc(-n2nnnc2C(c2cccc3ccccc23)N2CCN(C/C=C/c3ccccc3)CC2)cc1 (stereo not given),-23.8,3.9%,?,-92.0*
CCOc1ccc(NS(=O)(=O)c2cccc(C(=O)NCC3(N(C)C)CCCCC3)c2)cc1,-4.8,0.6%,10µM*,13.4
COc1ccc(C(CNC(=O)c2cccc(NS(=O)(=O)c3ccc(Br)cc3)c2)N(C)C)cc1 (stereo not given),-28.8,16.9%,?,-78.5*
Cc1ccccc1CS(=O)(=O)c1ncc(Cl)c(C(=O)Nc2nnc(C(C)C)s2)n1,-14.3,/,?,/
